Measured values from ChEMBL document CHEMBL4513141, “CO-ADD screening of NIH (USA) - Clinical Collection” (2021).
Entries with a potency or affinity are not part of this list.

Experiments:
Klebsiella pneumoniae = settings: Concentration 20 uM; ASSAY_TEST Inhibition of Bacterial Growth; detection method Absorption (OD600); MEDIA CAMHB; plate type 384well; NBS; CORNING #3640; time 18 hr
Candida albicans = settings: 20 µM
Cryptococcus neoformans = settings: Concentration 20 uM; ASSAY_TEST Inhibition of Fungal Growth; detection method Resazurin; Absorption (OD600-OD570); plate type 384well; NBS; CORNING #3640

| Compound | Inhibition (Klebsiella pneumoniae) | Inhibition (Candida albicans) | Inhibition (Cryptococcus neoformans) |
| --- | --- | --- | --- |
| O=C(O)C(Cl)Cl [DICHLOROACETIC ACID] | 10.68% | 2.59% | -3.9% |
| Cl.Cl.OCCN1CCN(CCCN2c3ccccc3Sc3ccc(C(F)(F)F)cc32)CC1 [FLUPHENAZINE HYDROCHLORIDE] | 7.98% | 1.45% | -8.76% |
| CC(C)(C)NCC(O)c1cc(O)cc(O)c1.O=S(=O)(O)O (centres undefined) | 12.1% | 2.97% | -9.43% |
| CNCC(O)c1ccc(O)cc1 (centres undefined) [OXEDRINE] | -0.12% | 5.72% | 1.4% |
| CS(=O)(=O)O.O=C(O[C@@H]1C[C@@H]2C[C@H]3C[C@H](C1)N2CC3=O)c1c[nH]c2ccccc12 | 8.46% | 2.39% | 1.75% |
| C[C@H](CCC(=O)O)[C@H]1CC[C@H]2[C@@H]3[C@@H](O)C[C@@H]4C[C@H](O)CC[C@]4(C)[C@H]3CC[C@]12C [URSODIOL] | 5.07% | 3.21% | -2.96% |
| Br.COc1ccc2c(c1)[C@]13CCCC[C@@H]1[C@H](C2)N(C)CC3.O [DEXTROMETHORPHAN HYDROBROMIDE] | 8.1% | 2.88% | -7.7% |
| Cl.Oc1ccc2c3c1OC1C(O)CC[C@@]4(O)[C@@H](C2)N(CC2CCC2)CC[C@]314 (some centres undefined) | 8.11% | 2.98% | -7.08% |
| Cl.FC(F)(F)c1cccc(N2CCNCC2)c1 [N- (3-TRIFLUOROMETHYLPHENYL)PIPERAZINE HYDROCHLORIDE (TFMPP)] | 6.51% | 4.36% | -3.92% |
| C[N+]1(C)CCC(OC(=O)C(O)(c2ccccc2)C2CCCC2)C1.[Br-] (centres undefined) [GLYCOPYRRONIUM BROMIDE] | 13.34% | 3.65% | -2.52% |
| NC(=O)OCCCc1ccccc1 [PHENPROBAMATE] | 12.49% | 3.16% | -1.72% |
| COc1cc([C@@H]2c3cc4c(cc3[C@H](O)[C@H]3COC(=O)[C@H]23)OCO4)cc(OC)c1OC [PODOFILOX] | 15.68% | 0.66% | -1.83% |
| CC(=O)OC1C([N+]2(C)CCCCC2)C[C@H]2C3CC[C@H]4C[C@H](OC(C)=O)C([N+]5(C)CCCCC5)CC4(C)[C@H]3CCC12C.[Br-].[Br-] (some centres undefined) | 10.46% | -0.59% | -9.01% |
| Cl.O.Oc1ccc2c3c1O[C@H]1c4[nH]c5ccccc5c4C[C@@]4(O)C(C2)N(CC2CC2)CC[C@]314 | -0.12% | 6.31% | -5.72% |
| Cl.O=C1CC2(CCCC2)CC(=O)N1CCCCN1CCN(c2ncccn2)CC1 [BUSPIRONE HYDROCHLORIDE] | 10.99% | 5.32% | -4.43% |
| Cl.O=C1c2cccc3c2[C@H](CCC3)CN1[C@@H]1CN2CCC1CC2 [PALONOSETRON HYDROCHLORIDE] | 8.73% | 2.55% | -0.6% |
| CNS(=O)(=O)Cc1ccc2[nH]cc(CCN(C)C)c2c1.O=C(O)CCC(=O)O [SUMATRIPTAN SUCCINATE] | 9.24% | 4.97% | -9.65% |
| CC(C(=O)O)c1ccc(-c2ccccc2)c(F)c1 (centres undefined) [FLURBIPROFEN] | 4.59% | 8.89% | -3.5% |
| Cl.c1ccc2c(CC3=NCCN3)cccc2c1 [NAPHAZOLINE HYDROCHLORIDE] | 13.63% | 3.38% | -4.12% |
| CC(=O)CC(c1ccccc1)c1c([O-])c2ccccc2oc1=O.[Na+] (centres undefined) [WARFARIN SODIUM] | 4.09% | 3.09% | 0.59% |
| NC1=NC(=O)C(c2ccccc2)O1 (centres undefined) [PEMOLINE] | 13.09% | 1.75% | -5.45% |
| CCCC(C)(COC(N)=O)COC(=O)NC(C)C (centres undefined) [CARISOPRODOL] | 4.45% | 4.69% | 4.79% |
| Oc1ncnc2[nH]ncc12 [ALLOPURINOL] | 15.5% | 2.36% | -1.92% |

| Compound | Inhibition (Klebsiella pneumoniae) | Inhibition (Candida albicans) | Inhibition (Cryptococcus neoformans) |
| --- | --- | --- | --- |
| CN1[C@@H]2CC[C@H]1CC(OC(=O)C(CO)c1ccccc1)C2 (some centres undefined) | 9.61% | 0.86% | -0.25% |
| CN1CCN(C2=Nc3cc(Cl)ccc3Nc3ccccc32)CC1 [CLOZAPINE] | 8.37% | 0.59% | -5.79% |
| Cc1ccc(-c2nc3ccc(C)cn3c2CC(=O)N(C)C)cc1.Cc1ccc(-c2nc3ccc(C)cn3c2CC(=O)N(C)C)cc1.O=C(O)C(O)C(O)C(=O)O [ZOLPIDEM TARTRATE] | 6.38% | 4.32% | -1.23% |
| CC(C)N(CCC(C(N)=O)(c1ccccc1)c1ccccn1)C(C)C.O=P(O)(O)O (centres undefined) [DISOPYRAMIDE PHOSPHATE] | 5.68% | 3.35% | 0.14% |
| CC[N+](C)(C)c1cccc(O)c1.[Cl-] [EDROPHONIUM CHLORIDE] | 15.01% | 2.22% | -6.73% |
| C#C[C@]1(O)CC[C@H]2[C@@H]3CCC4=CC(=O)CC[C@@H]4[C@H]3CC[C@@]21C [NORETHINDRONE] | 6.67% | 4.82% | 0.28% |
| C[C@]12CC[C@H](O)CC1=CC[C@@H]1[C@@H]2CC[C@]2(C)C(=O)CC[C@@H]12 [PRASTERONE] | 10.09% | 14.5% | 2.55% |
| O=C(O[C@@H]1Cc2c(O)cc(O)cc2O[C@@H]1c1cc(O)c(O)c(O)c1)c1cc(O)c(O)c(O)c1 [EPIGALOCATECHIN GALLATE] | 17.83% | 3.47% | -2.04% |
| COC(=O)N1CCN(C(=O)Cc2ccc(Cl)c(Cl)c2)C(CN2CCCC2)C1.O=C(O)/C=C/C(=O)O (centres undefined) | 6.19% | 2.42% | -1.96% |
| CNCCC(Oc1ccc(C(F)(F)F)cc1)c1ccccc1.Cl (centres undefined) [FLUOXETINE HYDROCHLORIDE] | 3.44% | 1.79% | -8.4% |
| CN1C(=O)COc2c(C(=O)NC3CN4CCC3CC4)cc(Cl)cc21.Cl (centres undefined) | 10.75% | 2.68% | -3.23% |
| COc1ccc(C(CN(C)C)C2(O)CCCCC2)cc1.Cl (centres undefined) [VENLAFAXINE HYDROCHLORIDE] | 15.76% | 3.64% | -9.68% |
| CNC(=O)Oc1ccc2c(c1)[C@]1(C)CCN(C)C1N2C.CNC(=O)Oc1ccc2c(c1)[C@]1(C)CCN(C)C1N2C.O=S(=O)(O)O (some centres undefined) | 13.28% | 2.24% | -6.96% |
| CC[C@]1(O)CC[C@H]2[C@@H]3CCC4=CCCC[C@@H]4[C@H]3CC[C@@]21C [ETHYLESTRENOL] | 4.45% | 4.07% | -2.32% |
| NS(=O)(=O)c1cc(C2(O)NC(=O)c3ccccc32)ccc1Cl (centres undefined) [CHLORTHALIDONE] | 4.57% | 3.92% | -1.27% |
| C[N+]1(C)CCCC(OC(=O)C(O)(c2ccccc2)c2ccccc2)C1.[Br-] (centres undefined) [MEPENZOLATE BROMIDE] | 9.6% | 4.42% | -1.1% |
| C[C@]12CC[C@H]3[C@@H](CCC4=CC(=O)CC[C@@]43C)[C@@H]1CC[C@@H]2O [TESTOSTERONE] | 3.5% |  | 1.59% |
| CC(C)NCC(O)c1ccc(O)c(O)c1.Cl (centres undefined) [ISOPROTERENOL HYDROCHLORIDE] | 6.57% | 2.42% | 0.22% |
| Cl.NCCc1ccc(O)c(O)c1 [DOPAMINE HYDROCHLORIDE] | 13.84% | -0.19% | -1.49% |
| C[C@]12CC(C=O)=C(O)C[C@@H]1CC[C@@H]1[C@@H]2CC[C@@]2(C)[C@H]1CC[C@]2(C)O | 6.07% | 6.85% | 3.15% |
| O.O=P1(N(CCCl)CCCl)NCCCO1 (centres undefined) [CYCLOPHOSPHAMIDE] | 7.22% | 0.13% | 1.2% |
| Cc1ncc2n1-c1ccc(Cl)cc1C(c1ccccc1F)=NC2.Cl [MIDAZOLAM HYDROCHLORIDE] | 2.84% | 3.62% | -0.63% |
